The results in this text go back to the supplement of paper PMC13392028.

For this test, the system named is PvIESI-1 RRM domain (Plasmodium vivax PVP01_0939900 aa 896-1203, GST fusion). Nature of the test: RBNS R-value (6-mer enrichment in protein-bound RNA vs input library) (ratio); higher = stronger binding preference; the methods of the paper give 50 / 100 / 500 nM protein instead. Put shortly: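 Purified GST-tagged RNA-recognition-motif regions, from orthologues in three Plasmodium species expressed in E. coli, were bound at room temperature to a random 40-mer in vitro transcribed RNA library and captured on glutathione magnetic agarose beads. Bound RNA and input were reverse transcribed and MiSeq-sequenced, with 6-mers counted from one replicate. Enrichment in bound RNA over input is reported as the R-value, calculated with the Burge lab pipeline.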

Regarding UGUGAU, the “RBNS R-value” is, setting by setting: (protein concentration: 250 nM) 2.53; (protein concentration: 500 nM) 2.8; (protein concentration: 1000 nM) 2.72.

Take GCCCGA: the “RBNS R-value” by setting is: (protein concentration: 250 nM) 1.45; (protein concentration: 500 nM) 1.67; (protein concentration: 1000 nM) 1.67.

In the case of ACCCGA, the “RBNS R-value” was 1.44 (protein concentration: 250 nM), 1.74 (protein concentration: 500 nM) and 1.74 (protein concentration: 1000 nM).

With CAUGAU, the “RBNS R-value” was 3.57 (protein concentration: 250 nM), 3.87 (protein concentration: 500 nM) and 3.8 (protein concentration: 1000 nM).

Consider GAUGAA, for which the “RBNS R-value” came out at 2.73 (protein concentration: 250 nM), 2.89 (protein concentration: 500 nM) and 2.83 (protein concentration: 1000 nM).

Turning to ACUGAU, the “RBNS R-value” turned out to be 2.99 (protein concentration: 250 nM), 3.2 (protein concentration: 500 nM) and 3.11 (protein concentration: 1000 nM).

UGAUAU: the “RBNS R-value” by setting is: (protein concentration: 250 nM) 2.45; (protein concentration: 500 nM) 2.79; (protein concentration: 1000 nM) 2.9.

Consider GAUGUG, for which the “RBNS R-value” by setting is: (protein concentration: 250 nM) 2.3; (protein concentration: 500 nM) 2.53; (protein concentration: 1000 nM) 2.31.

For the sequence UCUGAU, the “RBNS R-value” is 2.94 (protein concentration: 250 nM), 3.21 (protein concentration: 500 nM) and 3.02 (protein concentration: 1000 nM).

CUGAUA: the “RBNS R-value” by setting is: (protein concentration: 250 nM) 2.42; (protein concentration: 500 nM) 2.81; (protein concentration: 1000 nM) 2.81.

Turning to CGUGAU, the “RBNS R-value” (protein concentration: 250 nM) came to 2.33, the “RBNS R-value” (protein concentration: 500 nM) turned out to be 2.54 and the “RBNS R-value” (protein concentration: 1000 nM) turned out to be 2.51.

As for GUGAUG, the “RBNS R-value” (protein concentration: 250 nM) was found to be 3.26, the “RBNS R-value” (protein concentration: 500 nM) is 3.57 and the “RBNS R-value” (protein concentration: 1000 nM) is 3.34.

As for GAUUUC, the “RBNS R-value” turned out to be 2.32 (protein concentration: 250 nM), 2.49 (protein concentration: 500 nM) and 2.38 (protein concentration: 1000 nM).

Regarding UGAUGU, the “RBNS R-value” (protein concentration: 250 nM) came out at 4.24, the “RBNS R-value” (protein concentration: 500 nM) was found to be 4.51 and the “RBNS R-value” (protein concentration: 1000 nM) came out at 4.13.

Turning to AUGAUA, the “RBNS R-value” (protein concentration: 250 nM) was found to be 3.08, the “RBNS R-value” (protein concentration: 500 nM) was determined as 3.49 and the “RBNS R-value” (protein concentration: 1000 nM) is 3.64.

As to CUGAUU, the “RBNS R-value” is, setting by setting: (protein concentration: 250 nM) 3.89; (protein concentration: 500 nM) 4.11; (protein concentration: 1000 nM) 3.75.

For GCUGAU, the “RBNS R-value” runs as follows: (protein concentration: 250 nM) 2.62; (protein concentration: 500 nM) 2.82; (protein concentration: 1000 nM) 2.68.

As to UUUGAU, the “RBNS R-value” by setting is: (protein concentration: 250 nM) 3.94; (protein concentration: 500 nM) 4.25; (protein concentration: 1000 nM) 3.98.

As to GAUGAU, the “RBNS R-value” amounted to 3.86 (protein concentration: 250 nM), 4.13 (protein concentration: 500 nM) and 3.88 (protein concentration: 1000 nM).

With UGAUGG, the “RBNS R-value” (protein concentration: 250 nM) is 3.91, the “RBNS R-value” (protein concentration: 500 nM) turned out to be 4.11 and the “RBNS R-value” (protein concentration: 1000 nM) was 3.78.

For the sequence GAUUUU, the “RBNS R-value” reads like this: (protein concentration: 250 nM) 2.5; (protein concentration: 500 nM) 2.64; (protein concentration: 1000 nM) 2.47.

Regarding UGAUUU, the “RBNS R-value” by setting is: (protein concentration: 250 nM) 4.88; (protein concentration: 500 nM) 5; (protein concentration: 1000 nM) 4.69.
